# Source: PubChem BioAssay (NCATS)
# Inconclusive results are not listed. Calls of active or inactive are those of the source. Unless noted, calls follow the shape of the dose curve; as a rule, active = well fitted curve in the direction sought with a large enough effect; inconclusive = small, poorly fitted or top-dose-only effect, or another doubt; inactive = no such curve, though single readings can be large; an effect the other way counts as inactive or inconclusive.
# Key:
# [1] = test system: Zika virus NS2B-NS3 protease (linked construct); experiment: Confirmatory screen NINDS AMC qHTS for Zika virus inhibitors (AID 1347152); also: potency is read from the fitted curve at half-maximal effect; nearly all actives have a fitted effect of over 70% in size
# Summary of the method: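 Linked NS2B-NS3 protease, 1 nM, in 10 mM Tris-HCl pH 8.0, 0.01% Tween 20; compounds preincubated 15 min at room temperature. Nle-KRR-AMC 10 microM (Km 18.3 µM); 15-min fluorescence change (340/450 nm) fitted to 4-parameter Hill.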
# [2] = test system: Zika virus NS2B-NS3 protease (linked construct); experiment: 384 well plate NINDS Rhodamine confirmatory qHTS for Zika virus inhibitors (AID 1347164);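 also: fluorescence from protease cleavage of Ac-LKRR-rhodamine 110 substrate; potency is read from the fitted curve at half-maximal effect; nearly all actives have a fitted effect of over 65% in size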
# Summary of the method: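 Linked NS2B-NS3 protease (final 5, 30 or 60 nM) preincubated ~15 minutes with compounds, then 10 microM Ac-LKRR-Rhodamine 110 added. Fluorescence (485/538 nm) read after 25 minutes at room temperature, normalized to no-enzyme and no-inhibitor controls.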
# [3] = biological target: Cytochrome P450 2C9 (Homo sapiens) (UniProt P11712); experiment: Cytochrome P450 family 2 subfamily C member 9 (CYP2C9) small molecule antagonists: luciferase biochemical (cell-free) qHTS assay (AID 1645842; active = well fitted curve in the direction sought with a large enough effect in the repeat runs; an effect the other way counts as inactive or inconclusive; also: nearly all actives have a fitted effect of over 55% in size; also: potency is read from the fitted curve at half-maximal effect; as to activity change, negative = inhibition: % is scaled to controls: 0 for no effect and ±100 for the full control effect)
# Cytochrome P450 2C9 (Homo sapiens), sequence (P11712 whole entry, looked up): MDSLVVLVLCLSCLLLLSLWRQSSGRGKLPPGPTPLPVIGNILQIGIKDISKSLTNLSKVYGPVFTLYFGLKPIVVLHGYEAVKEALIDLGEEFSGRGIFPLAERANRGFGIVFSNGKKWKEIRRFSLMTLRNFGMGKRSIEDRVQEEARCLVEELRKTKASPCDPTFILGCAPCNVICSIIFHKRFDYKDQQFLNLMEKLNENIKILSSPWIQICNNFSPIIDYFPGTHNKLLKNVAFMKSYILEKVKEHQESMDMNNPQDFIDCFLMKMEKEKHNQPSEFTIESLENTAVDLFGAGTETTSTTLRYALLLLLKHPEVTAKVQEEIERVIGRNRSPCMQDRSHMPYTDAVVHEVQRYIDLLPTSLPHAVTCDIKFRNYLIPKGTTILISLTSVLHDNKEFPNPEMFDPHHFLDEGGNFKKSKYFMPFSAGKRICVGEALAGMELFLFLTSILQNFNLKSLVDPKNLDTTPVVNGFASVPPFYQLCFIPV
# Summary of the method: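 Luminescence, after 20 min with luciferin detection reagent, reflected CYP2C9 turnover during a 1 h NADPH-driven reaction at 37C. Enzyme-substrate mix contained 0.4% bovine serum albumin and was preincubated with compound 10 min at room temperature.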
# [4] = biological target: Catechol O-methyltransferase (Homo sapiens) (UniProt P21964); experiment: Confirmatory Screen for Target Class Profiling of Small Molecule Inhibitors of Methyltransferases (AID 1745852); settings: MTase-Glo luminescence, SAH detection, recombinant enzyme; measured here: COMT max response; stronger effect = lower value; as to activity change, negative = inhibition: % is scaled to controls: 0 for no effect and ±100 for the full control effect
# Catechol O-methyltransferase (Homo sapiens), sequence (P21964 whole entry, looked up): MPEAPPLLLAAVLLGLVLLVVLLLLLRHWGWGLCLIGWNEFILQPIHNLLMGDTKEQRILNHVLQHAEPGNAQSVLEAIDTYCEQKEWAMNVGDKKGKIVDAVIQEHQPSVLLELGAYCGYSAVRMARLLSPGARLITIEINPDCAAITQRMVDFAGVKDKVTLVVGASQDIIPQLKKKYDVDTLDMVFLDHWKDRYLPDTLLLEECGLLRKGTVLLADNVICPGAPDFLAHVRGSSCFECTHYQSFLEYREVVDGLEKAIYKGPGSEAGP
# [5] = biological target: Guanidinoacetate N-methyltransferase (Homo sapiens) (UniProt Q14353); experiment: as above; settings: activity change, negative = inhibition: at 57.3 µM (top of the series) unless noted
# [6] = biological target: Nicotinamide N-methyltransferase (Homo sapiens) (UniProt P40261); experiment: as above; settings: MTase-Glo luminescence, SAH detection, recombinant enzyme; measured here: NNMT max response; stronger effect = lower value
# Nicotinamide N-methyltransferase (Homo sapiens), sequence (P40261 whole entry, looked up): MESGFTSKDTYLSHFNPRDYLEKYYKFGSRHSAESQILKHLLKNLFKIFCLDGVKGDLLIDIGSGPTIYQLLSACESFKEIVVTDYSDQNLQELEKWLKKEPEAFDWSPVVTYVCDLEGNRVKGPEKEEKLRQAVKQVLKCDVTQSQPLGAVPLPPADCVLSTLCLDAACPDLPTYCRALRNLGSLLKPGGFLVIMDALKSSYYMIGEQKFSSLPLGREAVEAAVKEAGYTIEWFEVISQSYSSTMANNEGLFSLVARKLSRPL
# [7] = biological target: Phenylethanolamine N-methyltransferase (Homo sapiens) (UniProt P11086); experiment: as above; settings: MTase-Glo luminescence, SAH detection, recombinant enzyme; measured here: PNMT max response; stronger effect = lower value
# Phenylethanolamine N-methyltransferase (Homo sapiens), sequence (P11086 whole entry, looked up): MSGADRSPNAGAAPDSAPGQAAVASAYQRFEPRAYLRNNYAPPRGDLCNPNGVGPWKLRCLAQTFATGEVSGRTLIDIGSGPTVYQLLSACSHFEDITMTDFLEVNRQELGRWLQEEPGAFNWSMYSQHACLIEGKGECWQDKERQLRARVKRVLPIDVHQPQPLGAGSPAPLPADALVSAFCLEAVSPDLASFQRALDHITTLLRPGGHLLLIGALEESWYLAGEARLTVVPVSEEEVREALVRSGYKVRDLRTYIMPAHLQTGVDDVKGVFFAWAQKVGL
# [8] = Primary fluorescence-based thiol-reactive (MSTI) qHTS assay for identification of artifact compounds. (AID 1845221);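 also: thiol-reactive compounds lower the probe fluorescence signal; nearly all actives have a fitted effect of over 65% in size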
# Summary of the method: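 Probe: MSTI 4 uM, PBS pH 7.4, 2% DMSO. Incubation 1 h, RT, light-protected. Readout fluorescence 525/598 nm.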
# CRL-7250 = normal cell line; experiment: Cytotoxic Profiling of Annotated Libraries Using Quantitative High-Throughput Screening (AID 1296008); settings: Five cell lines viability, CellTiter-Glo ATP luminescence, 48-72 h; max response: stronger effect = lower value; also: nearly all actives have a fitted effect of over 60% in size; also: potency is read from the fitted curve at half-maximal effect; as to max response: % is scaled to controls: 0 for no effect and ±100 for the full control effect
# Summary of the method: (§1)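 Cells exposed to compounds for 48 or 72 hr at 37 degrees Celsius. Viability read as ATP-coupled luminescence with CellTiter-Glo after 10 min at room temperature.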
# HaCat = experiment: as above; settings: Five cell lines viability, CellTiter-Glo ATP luminescence, 48-72 h; max response: stronger effect = lower value
# Summary of the method: as §1
# SKOV3 = experiment: Primary qHTS to identify gynecologic anti-cancer compounds using libraries of approved drugs and bioactive compounds (AID 1345084); settings: Gynecologic cancer cell panel viability, ATPlite luminescence, 48 h; series mostly up to 57.5 µM; also: nearly all actives have a fitted effect of over 55% in size; also: potency is read from the fitted curve at half-maximal effect
# Summary of the method: (§2)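 Cell viability after 48 h drug treatment, ATPlite luminescence readout; five doses.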
# [9] = biological target: Cytochrome P450 2D6 (Homo sapiens) (UniProt P10635); experiment: Cytochrome P450 family 2 subfamily D member 6 (CYP2D6) small molecule antagonists: luciferase biochemical (cell-free) qHTS assay (AID 1645840; active = well fitted curve in the direction sought with a large enough effect in the repeat runs; an effect the other way counts as inactive or inconclusive; also: potency is read from the fitted curve at half-maximal effect; nearly all actives have a fitted effect of over 55% in size)
# Cytochrome P450 2D6 (Homo sapiens), sequence (P10635 whole entry, looked up): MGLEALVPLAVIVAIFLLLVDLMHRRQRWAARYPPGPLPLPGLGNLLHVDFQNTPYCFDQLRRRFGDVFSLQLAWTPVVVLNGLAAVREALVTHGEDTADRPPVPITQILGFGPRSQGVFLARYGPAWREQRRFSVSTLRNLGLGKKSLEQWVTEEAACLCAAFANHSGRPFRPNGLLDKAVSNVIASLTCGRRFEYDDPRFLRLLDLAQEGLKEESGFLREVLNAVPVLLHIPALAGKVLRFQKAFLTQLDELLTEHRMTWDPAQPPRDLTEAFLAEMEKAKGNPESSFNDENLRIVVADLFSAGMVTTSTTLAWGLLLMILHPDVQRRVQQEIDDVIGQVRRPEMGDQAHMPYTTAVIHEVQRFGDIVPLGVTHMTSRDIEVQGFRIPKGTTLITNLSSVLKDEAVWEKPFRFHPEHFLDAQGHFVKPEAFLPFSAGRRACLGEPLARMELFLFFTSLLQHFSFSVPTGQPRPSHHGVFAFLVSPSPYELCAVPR
# Summary of the method: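 P450-Glo luminescent screen: recombinant CYP2D6 enzyme–proluciferin substrate mix preincubated with compound 10 min at room temperature, then NADPH regeneration added for 1 h at room temperature. Detection reagent added for 20 min; luciferin light read as relative luminescence units.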
# CAOV3 = experiment: Primary qHTS to identify gynecologic anti-cancer compounds using libraries of approved drugs and bioactive compounds (AID 1345084); settings: Gynecologic cancer cell panel viability, ATPlite luminescence, 48 h; series mostly up to 57.5 µM; also: nearly all actives have a fitted effect of over 55% in size; also: potency is read from the fitted curve at half-maximal effect
# Summary of the method: as §2
# [10] = Confirmatory screen NINDS Rhodamine qHTS for Zika virus inhibitors (AID 1347161); also: potency is read from the fitted curve at half-maximal effect; nearly all actives have a fitted effect of over 60% in size
# Summary of the method: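 Each compound, titrated, sat 15 min with 25 nM linked protease before 1.5 microM Rhodamine110 substrate went in. Fluorescence gain over the next 15 min, in pH 8.0 Tris with Tween 20, gave Hill-fitted curves.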
# [11] = biological target: N-terminal Xaa-Pro-Lys N-methyltransferase 1 (Homo sapiens) (UniProt Q9BV86); experiment: Confirmatory qHTS for Inhibitors of N-terminal methyltransferase 1 (NTMT1): MTaseGlo Assay (AID 1645874); also: nearly all actives have a fitted effect of over 65% in size; also: potency is read from the fitted curve at half-maximal effect;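 as to activity change, negative = inhibition: luminescence from SAH made as NTMT1 methylates SPKRIA peptide using SAM; 0% = DMSO control and -100% = no-enzyme control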
# N-terminal Xaa-Pro-Lys N-methyltransferase 1 (Homo sapiens), sequence (Q9BV86 whole entry, looked up): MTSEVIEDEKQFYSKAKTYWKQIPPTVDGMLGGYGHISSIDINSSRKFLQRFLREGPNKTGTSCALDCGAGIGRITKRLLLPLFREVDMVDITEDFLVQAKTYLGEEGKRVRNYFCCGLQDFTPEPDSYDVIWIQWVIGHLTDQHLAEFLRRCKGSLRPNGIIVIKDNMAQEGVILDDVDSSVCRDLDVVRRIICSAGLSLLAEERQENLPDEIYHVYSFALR
# Summary of the method: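 Compounds are incubated with 125 nM NTMT1 and 100 uM SAM for 15 min before the SPKRIA peptide (1 uM) starts a 30 min room-temperature methylation. SAH is measured by coupled luciferase luminescence and curves fitted to a Hill equation.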
# [12] = qHTS drug screen for cell cycle checkpoint inhibitors in PARPi-resistant BRCA-mutant ovarian cancer cell lines. (AID 1963452; calls by dose curve; also: potency is read from the fitted curve at half-maximal effect); settings: PEO1/OlaR viability, CellTiter-Glo luminescence, 96 h; for Z-AUC: stronger effect = lower value
# Summary of the method: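 PEO1, PEO4 and PEO1/OlaR ovarian cancer cells, 600 per well, exposed 96 h at 37C to a dilution series. Viability read by CellTiter-Glo luminescence, normalized to DMSO and empty wells; activity summarized as Z-AUC.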
# NIH3T3 = experiment: Cytotoxic Profiling of Annotated Libraries Using Quantitative High-Throughput Screening (AID 1296008); settings: Five cell lines viability, CellTiter-Glo ATP luminescence, 48-72 h; max response: stronger effect = lower value; also: nearly all actives have a fitted effect of over 60% in size; also: potency is read from the fitted curve at half-maximal effect; as to max response: % is scaled to controls: 0 for no effect and ±100 for the full control effect
# Summary of the method: as §1
structure (smiles),measurement,setting,value
CC1CCN(C(c2ccc(F)cc2)c2ccc(C(C)C(=O)O)cc2-c2ccc(C(F)(F)F)cc2)CC1 (stereo unspecified),Potency,[1],13.9 µM (active)
same,Potency,[2],2.51 µM (active)
same,Potency,[3],9.52 µM (active)
same,activity,[4],4.19%
same,"activity change, negative = inhibition",[5],0%
same,activity,[6],-58.6%
same,activity,[7],4.79%
same,Potency,[8],inactive
same,max response,CRL-7250,-3.89% (inactive)
same,max response,HaCat,1.13% (inactive)
same,Potency,SKOV3,inactive
COc1ccc(Cl)cc1[C@@]1(F)C(=O)Nc2cc(C(F)(F)F)ccc21,Potency,[9],23.9 µM (active)
same,Potency,[3],6.01 µM (active)
same,Potency,[8],inactive
same,max response,CRL-7250,-2.43% (inactive)
same,Potency,CAOV3,inactive
CC(=O)N1c2ccc(-c3ccc(C(=O)O)cc3)cc2C(Nc2ccc(Cl)cc2)CC1C (stereo unspecified),Potency,[10],12.4 µM (active)
same,Potency,[2],70.8 µM (active)
O=C(NCc1ccc(Oc2ccccc2)cc1)c1nc(-c2cc(Br)c(O)c(Br)c2)no1,Potency,[1],13.9 µM (active)
same,Potency,[2],1.58 µM (active)
CC1CCC2C(=CCC(O)C2(C)C)C1(C)Cc1c(O)cc(CO)c(C=O)c1O (stereo unspecified),Potency,[10],27.3 µM (active)
COc1ccccc1NC(=O)Nc1ccc2ccccc2c1,Potency,[11],inactive
CC(C)(C)c1ccc(-c2nc3ccccc3[nH]2)cc1,Potency,[11],8.91 µM (active)
C[C@@H]1COCCN1c1cc(C2(S(C)(=N)=O)CC2)nc(-c2ccnc3[nH]ccc23)n1 (stereo partly specified),Potency,[12],2.75 µM (active)
CC1OC2O[C@H]3[C@@H](OCC(O)[C@H]3O)OC(=O)C34CCC(C)(C)CC3C3=CCC5C6(C)CC(O)C(OC7OC(CO)C(O)C(O)C7O[C@@H]7OC[C@H](OC(=O)CC(C)(O)CC(=O)OC1C(OC1OCC(O)C(O)C1O)C2O)[C@@H](O)[C@H]7O)C(C)(CO)C6CCC5(C)C3(C)CC4 (stereo partly specified),max response,NIH3T3,-22% (inactive)
CO[C@@H]1[C@@H](O[C@H]2O[C@@H](C)[C@H](O[C@@H]3C[C@](C)(O)[C@H](O)[C@@H](C)O3)[C@@H](N(C)C)[C@@H]2O)[C@@H](CC=O)C[C@@H](C)[C@@H](O[C@H]2CC[C@H](N(C)C)[C@H](C)O2)/C=C/C=C/C[C@@H](C)OC(=O)C[C@H]1O,Potency,[8],inactive
same,Potency,CAOV3,inactive
same,Potency,SKOV3,inactive
CCCCc1nc(Cl)c(CO)n1Cc1ccc(-c2ccccc2-c2nnn[nH]2)cc1,Potency,[8],inactive
same,Potency,CAOV3,inactive
same,Potency,SKOV3,inactive
O=c1c(-n2ccnn2)c[nH]n1-c1cc(N2CCOCC2)ncn1,Z-AUC,[12],1.14 (inactive)
same,Z-AUC,[12]; measured here: PEO1 parental Z-AUC,0.854
same,Z-AUC,[12]; measured here: PEO4 Z-AUC,1.55
same,Potency,HaCat,1.86 µM (active)
C[N+]1(C)[C@@H]2CC[C@H]1CC(OC(=O)C(O)c1ccccc1)C2 (stereo partly specified),Potency,[8],inactive
same,Potency,CAOV3,inactive
same,Potency,SKOV3,inactive
CC1CCCC(SCC(O)C(=O)O)CC(=O)c2c(O)cc(O)cc2CC(=O)O1 (stereo unspecified),max response,HaCat,-1.3% (inactive)
same,Potency,CAOV3,inactive
Cc1cc(C)c(-c2csc(NC(=O)c3ccccc3)n2)c(C)c1,Potency,[8],inactive
same,Potency,NIH3T3,8.2 µM (active)
same,Potency,SKOV3,25.1 µM (active)
Cc1cc(N=Nc2ccc(S(=O)(=O)Nc3ccccn3)cc2)c(N)cc1O,Potency,NIH3T3,8.2 µM (active)
C=CC(=O)N1CCN(C(=O)c2cc(-c3cc(Cl)ccc3Cl)c(Cl)cc2OC)CC1,Potency,[9],19 µM (active)
same,Potency,[3],inactive
same,activity,[4],-10.7%
same,"activity change, negative = inhibition",[5],-11.4%
same,activity,[6],-31.6%
same,activity,[7],-2.64%
same,max response,NIH3T3,-20.9% (inactive)
